Measurements published in the supplement of paper PMC7156485.
“And” between values parts separate entries of the source, which are not always exact repeats. Equal entries are not always repeated.

What was measured:
Conditions in all cases: concentration: 10 µM; 24 h
[1] = test system: HCC1569; assay: cell number relative to DMSO (% of DMSO); higher = more cells (less growth inhibition / toxicity)
Method in brief: (§1)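 In 384-well plates holding 800 HCC1569 or TDF cells per well in RPMI with 10% FBS, compounds were tested at 10 µM for 24 h at 37 °C in triplicate. Fixation used 3.7% formaldehyde. Staining used a rabbit anti-H1.0 antibody with an AlexaFluor 647 secondary, plus DAPI. Each value, H1.0 nuclear intensity or cell number, is a median of replicates shown as percent of the plate control, and HCC1569 values were smoothed for positional effects.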

[2] = test system: TDF; assay: as above
Method in brief: as §1

[3] = test system: TDF; assay: H1.0 immunofluorescence intensity relative to DMSO (% of DMSO); higher = stronger H1.0 induction, active = 120 or more
Method in brief: as §1

[4] = test system: HCC1569; assay: H1.0 immunofluorescence intensity relative to DMSO (% of DMSO); higher = stronger H1.0 induction, active = 140 or more
Method in brief: as §1
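Throughout, for H1.0 immunofluorescence intensity relative to DMSO: TDF is a line of transformed human dermal fibroblasts of mesenchymal origin.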
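Throughout, for cell number relative to DMSO: TDF denotes transformed human dermal fibroblasts of mesenchymal origin.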

| SMILES | cell number [1] | cell number [2] | H1.0 immunofluorescence intensity [3] | H1.0 immunofluorescence intensity [4] |
| --- | --- | --- | --- | --- |
| CN(C)C(=O)Nc1cccc(-c2ccc(N(C)C)cc2)c1 [3-(4'-(dimethylamino)-[1,1'-biphenyl]-3-yl)-1,1-dimethylurea] | 101 | 101 | 97.6 (inactive) | 87.2 (inactive) |
| C[C@@H]1CCN(C(=O)CC#N)C[C@@H]1N(C)c1ncnc2[nH]ccc12 | 103 | 109 | 79 (inactive) | 96.3 (inactive) |
| CCCCCCCCCCCCCCCC(O)C(CO)NC(C)=O (stereo not drawn) [C2 Dihydroceramide] | 104 | 114 | 99.1 (inactive) | 97 (inactive) |
| COc1cc(C(O)C(=O)O)ccc1O (stereo not drawn) [hydroxy(4-hydroxy-3-methoxyphenyl)acetic acid] | 99.7 | 99.1 | 94.8 (inactive) | 99.4 (inactive) |
| OCC1OC(n2cnc3c(NC4CC5CCC4C5)ncnc32)C(O)C1O (stereo not drawn) | 99.1 | 92.5 | 96.9 (inactive) | 91.9 (inactive) |
| COc1cc2c3cc1Oc1cc(ccc1O)CC1c4c(cc(OC)c(O)c4Oc4ccc(cc4)CC3N(C)CC2)CC[N+]1(C)C (single isomer, unassigned; (+)) [(+)-Tubocurarine chloride] | 103 | 92.5 | 104 (inactive) | 89.2 (inactive) |
| CC(C)CCNC(=O)C(CC(C)C)NC(=O)C1OC1C(=O)O (stereo not drawn) | 106 | 96.1 | 100 (inactive) | 92.5 (inactive) |
| CCCCCCCCCCCCCCCCCCOCC(COP(=O)([O-])OCC[N+](C)(C)C)OC (stereo not drawn) [1-Octadecyl-2-methylglycero-3 PC] | 105 | 100 | 96.6 (inactive) | 101 (inactive) |
| C[C@@H]([C@@H](O)c1ccc(O)cc1)N1CCC(O)(c2ccccc2)CC1 | 102 | 91.1 | 94.7 (inactive) | 105 (inactive) |
| O=c1ccn(C2OC(COP(=O)([O-])OP(=O)([O-])O)C(O)C2O)c(=O)[nH]1.[Na+].[Na+] (stereo not drawn) [Uridine 5'-diphosphate sodium] | 105 | 106 | 95.6 (inactive) | 98.7 (inactive) |
| O=C1NCCN1CCN1CCC(c2cn(-c3ccc(F)cc3)c3ccc(Cl)cc23)CC1 | 66.8 | 39.3 | 213 (active) | 139 (inactive) |
| N#CC(=Cc1ccc(O)c(O)c1)C(=O)c1ccc(O)c(O)c1 [Tyrphostin AG 538] | 80.4 | 97.3 | 99.2 (inactive) | 190 (active) |
| NS(=O)(=O)c1ccc(-n2nc(C(F)(F)F)cc2-c2ccc(Cl)cc2)cc1 | 90.5 | 104 | 90.5 (inactive) | 90.7 (inactive) |
| O=S(=O)(NCCNCC=Cc1ccc(Br)cc1)c1cccc2cnccc12 | 92.1 and 91.5 | 98.1 and 96.7 | 93.6 (inactive) and 99.1 (inactive) | 84.2 (inactive) and 136 (inactive) |
| Cn1c(=O)c2[nH]cnc2n(C)c1=O.Cn1c(=O)c2[nH]cnc2n(C)c1=O.NCCN [Aminophylline ethylenediamine] | 103 | 102 | 98.7 (inactive) | 93.8 (inactive) |
| CCCCCC(O)C=CC1C(O)CC(O)C1CC=CCCCC(=O)O (stereo not drawn) [Dinoprost] | 100 | 106 | 93.2 (inactive) | 109 (inactive) |
| N#CC(=C(N)Sc1ccccc1N)c1cccc(C(O)c2ccncc2)c1 (stereo not drawn) [MEK Inhibitor I] | 77.2 | 86.8 | 98.7 (inactive) | 176 (active) |
| Nc1ccc2c3c(cccc13)C(=O)NC2=O [4-Amino-1,8-naphthalimide] | 94.1 | 77.8 | 104 (inactive) | 150 (active) |
| COCC(=O)NCC=Cc1ccc2ncnc(Nc3ccc(Oc4ccc(C)nc4)c(C)c3)c2c1 | 76.8 | 94.9 | 98.3 (inactive) | 158 (active) |
| Br.Br.N=C(N)SCCN [2-(2-Aminoethyl)isothiourea dihydrobromide] | 99.2 | 85.8 | 96.9 (inactive) | 99.7 (inactive) |
| O=C(O)c1ccc(-c2c[nH]c3ncc(-c4ccccc4)cc23)cc1C1CCCC1 | 71.1 and 70.9 | 69.4 and 71.3 | 95.6 (inactive) and 106 (inactive) | 152 (active) and 146 (active) |
| Cc1ncc([N+](=O)[O-])n1CC(C)O (stereo not drawn) [Secnidazole] | 102 | 96.6 | 93.5 (inactive) | 107 (inactive) |
